Results: PubChem BioAssay AID2113 (National Center for Advancing Translational Sciences (NCATS), 2009)
Records with an inconclusive call do not appear. Calls of active or inactive are those of the source. Calls follow the shape of the dose curve; as a rule, active = well fitted curve in either direction with a large enough effect; inconclusive = small, poorly fitted or top-dose-only effect; inactive = no such curve, though single readings can be large or run the other way.

The molecules below were run against Lysosomal alpha-glucosidase (Homo sapiens) (UniProt P10253) (assay: Confirmation of Inhibitors and Activators of Human alpha-Glucosidase From Spleen Homogenate). Conditions: alpha-glucosidase enzyme activity; series mostly up to 60.5 µM; activity change, both directions: at the top concentration.
Description: NIH Chemical Genomics Center [NCGC]
NIH Molecular Libraries Probe Production centers Network [MLPCN]
Assay Submitter (PI): Wei Zheng
Alpha-glucosidase is responsible for hydrolysis of terminal, non-reducing 1,4-linked alpha-D-glucose residues with release of alpha-D-glucose. It is a lysosomal hydrolase that is required for the degradation of a small percentage (1-3%) of cellular glycogen in human. Deficiency of this enzyme results in glycogen-storage disease type II (GSDII), also referred to as Pompe disease, an autosomal recessive disorder. Structurally normal glycogen is accumulated in lysosomes and cytoplasm in affected patients, primarily in muscle tissues. Excessive glycogen storage within lysosomes may interrupt normal functioning of other organelles and leads to cellular injury. In turn, this leads to enlargement and dysfunction of the entire organ involved (eg, cardiomyopathy and muscle weakness).
It has reported that the improper folding and trafficking of alpha-glucosidase resultinged from the genetic mutations may account for a significant number of Pomrope patients. […] We optimized this alpha-glucosidase assay in 1536-well plate format for identifying the novel small molecule inhibitors with the structures other than the sugar analogs in order to develop the new pharmacological chaperones. In particular, this assay is directed towards discovering compounds active in a more natural setting, tissue homogenate, that may have been missed by screens of the purified enzyme under more stringent conditions. This assay attempted to confirm hits from the primary screening.
NCGC Assay Protocol Summary:
This is a fluorogenic enzyme assay with 4-methylumbelliferyl-alpha-D-glucopyranoside as the substrate and human spleen homogenate containing alpha-glucosidase as the enzyme preparation. Upon hydrolysis of this fluorogenic substrate, the resulting product, 4-methylumbelliferone (which excites at 365 nm and emits at 440 nm) can be detected by a fluorescence plate reader. Data were normalized to the controls for basal activity (without enzyme) and 100% activity (with enzyme). The AC50 values were determined from concentration-response data modeled with the standard Hill equation.
Assay buffer: 50 mM citric acid (titrated with potassium phosphate to pH 5.0), 0.01% Tween-20 (pH 5.0 is an optimal condition for this enzyme assay)
1536-well assay protocol for the alpha-glucosidase from human spleen homogenate:
(1) Add 2 ul/well spleen homogenate (1 ug)
(2) Add 23 nL compounds in DMSO solution. The final titration was 0.5 nM to 58 uM.
(3) Add 2 ul of substrate (1 mM final)
(4) Incubate at 37 C for 40 min
(5) Add 2 ul stop solution (1M NaOH and 1M Glycine mixture, pH 10)
(6) Detect the assay plate in a ViewLux plate reader (PerkinElmer) with Ex=365 nm and Em=440nm.
Keywords: Alpha-glucosidase, Pompe Disease, pharmacological chaperone, chaperone therapy, high throughput screening, alpha-glucosidase inhibitor, MLSMR, MLSCN, NIH Roadmap, qHTS and NCGC
Also: 0% is about no effect.

Which “activity change, both directions” value does the source give for `Cc1cc(/C=C2/C(=O)NC(=O)N(Cc3ccco3)C2=O)c(C)n1-c1ccc(C(=O)O)cc1` here?
The value was -16.4% (inactive).

`C/C=C(/C)C(=O)O[C@H]1C(C)=C2C([C@@H]1OC(=O)CCCCCCC)[C@@](C)(OC(C)=O)C[C@@H](OC(=O)CCC)[C@@]1(O)[C@H]2OC(=O)[C@@]1(C)O` (stereo not given in full) was tested. Which “activity change, both directions” value did it give?
Its value is -6.96% (inactive).

With `C/C(O)=C(/C#N)C(=O)Nc1cc(Br)ccc1Br` as the molecule, how does the “activity change, both directions” value read?
Its value is -58.7% (inactive).

How did the “activity change, both directions” value turn out when `Cc1cc(C(=O)CS(=O)(=O)c2ccc(F)cc2)cc(C)c1OC(=O)N(C)C` was run?
The value was 1.6% [at 31.5 µM] (inactive).

`CCOc1ccc2cc(C#N)c(=O)oc2c1` was tested. Which “activity change, both directions” value did it give?
The value was 2.73% (inactive).

`CC(C)(C)c1cc(C=C(C#N)C#N)cc(C(C)(C)C)c1O` was tested. Which “activity change, both directions” value did it give?
The value was 2.31% (inactive).

With `Cc1cc(/C=C2\C(=O)NC(=O)N(c3ccc(F)cc3)C2=O)c(C)n1-c1ccc(C(=O)O)cc1` as the molecule, how does the “activity change, both directions” value read?
Its value is -12.7% (inactive).

Which “activity change, both directions” value does the source give for `O[C@@H]1[C@H](O)[C@H]2[C@@H](O)CCN2C[C@@H]1O` here?
The value was -100% [at 286 µM] (inactive).

For `CC(=O)[O][Hg][c]1ccccc1`, which “activity change, both directions” value is on record?
The value was 5.66% [at 286 µM] (inactive).

Which “activity change, both directions” value does the source give for `O=C(O)c1ccccc1-c1c2cc(Br)c(=O)cc-2oc2[c]([Hg])c(O)c(Br)cc12` here?
Its value is -2.07% [at 286 µM] (inactive).

Which outcome does the source give for `O[C@H]1[C@H](O)[C@@H](O)CN2CC[C@H](O)[C@H]12` here?
The outcome was “inactive”.

`CCCCC/C=C\C/C=C\C/C=C\C/C=C\CCCC(=O)NCCCC(=O)O` was tested. Which “activity change, both directions” value did it give?
The value was -9.01% (inactive).

Which “activity change, both directions” value does the source give for `COc1ccc(Cc2nccc3cc(OC)c(OC)cc23)cc1OC` here?
Its value is -1.95% (inactive).

For `CC(=O)Nc1ccc(OC(=O)c2ccccc2N)cc1`, which “activity change, both directions” value is on record?
The value was 6.2% [at 31.5 µM] (inactive).

With `OC[C@@H]1[C@@H](O)[C@H](O)[C@H]2[C@@H](O)CCN21` as the molecule, how does the “activity change, both directions” value read?
The value was -42.7% (inactive).
